Hits are enriched below; roughly 2.3% of the tested compounds scored in any of these assays.
SENP8 block-1: human SENP8 protease inhibitors, primary screen, biochemical, fluorescence, Nedd8 protein substrate, uHTS; Sentrin-specific protease 8 (Homo sapiens), Q96LD8; recombinant SENP8; inhibition, % at 20 µM; AID 602440, 2012; 360,000 tested, 0.64% active; in the data active = inhibition mostly above about 40%, no sharp cut-off; inactive = mostly below about 27%
Target sequence (Q96LD8 whole entry, looked up): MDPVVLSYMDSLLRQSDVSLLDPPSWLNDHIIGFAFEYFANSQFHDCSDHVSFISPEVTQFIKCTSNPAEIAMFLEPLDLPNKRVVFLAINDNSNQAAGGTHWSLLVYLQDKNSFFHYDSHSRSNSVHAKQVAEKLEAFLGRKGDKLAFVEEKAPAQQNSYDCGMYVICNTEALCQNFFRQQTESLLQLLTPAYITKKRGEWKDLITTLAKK
LGR2 inh: inhibitors of bursicon-induced LGR2 CRE-luciferase signal, primary screen, cell-based, HEK293, CRE-luciferase reporter, bursicon stimulation. Drosophila bursicon receptor LGR2 (rickets). bursicon-stimulated, 4 h. inhibition, % at 9.99 µM. 380,000 tested, 0.35% active. AID 720647, 2013;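 active = drop in luminescence signal, shown as inhibition above about 50% in the replicate tests, limit read from the data, passing the limit was not always enough; inconclusive = probably only some replicates passing the limit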;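 note: agonist challenge used bursicon conditioned medium at about half maximal strength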
HSP90 refold inh: HSP90 inhibitors, primary screen, cell lysate, luminescence; Rabbit reticulocyte lysate, luciferase refolding luminescence, 3 h; 290,000 tested, 0.91% active; AID 1789, 2009; Heat shock protein HSP 90 (rabbit reticulocyte lysate; luciferase refolding); inhibition, % at 5.6 µM;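 active = inhibition above the screen-wide mean plus 3 SD, computed separately per campaign, cut at about 16% in these data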;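 note: 0% = DMSO wells and 100% = 60 µM geldanamycin wells; inhibitors lower the luminescence because luciferase stays unfolded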
SENP6 inh: SENP6 protease inhibitors, primary screen, biochemical, luminescence, uHTS; Sentrin-specific protease 6 (Homo sapiens), Q9GZR1; Recombinant SENP6 catalytic domain, aminoluciferin luminescence; inhibition, % at 10 µM; 330,000 tested, 1.8% active; AID 2599, 2010;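 active = inhibition above about 50% at the single tested dose, limit read from the data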;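 note: plate controls were DMSO wells with enzyme for no effect and DMSO wells lacking enzyme for full effect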
SENP7 inh: SENP7 protease inhibitors, primary screen, biochemical, luminescence, uHTS. Sentrin-specific protease 7 (Homo sapiens), Q9BQF6. recombinant SENP7, Z-RLRGG-aminoluciferin luminescence, 40 min. inhibition, % at 5 µM. 330,000 tested, 1.5% active. AID 434973, 2010;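 active = inhibition above about 50% at the single test dose, limit read from the data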;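 note: plate controls were DMSO with enzyme for no effect and no enzyme buffer wells for full effect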
SENP8 block-2: SENP8 protease inhibitors, primary screen, biochemical, luminescence; inhibition, % at 10 µM; Sentrin-specific protease 8 (Homo sapiens), Q96LD8; purified SENP8, Z-RLRGG-aminoluciferin cleavage; 330,000 tested, 1.2% active; in the data active = inhibition above about 50%
SENP8 conf: SENP8 protease inhibitors, retest, confirmation, biochemical, luminescence, single concentration; shares compounds with SENP7 inh; AID 488912, 2010; 6,200 tested, 40% active; inhibition, % at 12.5 µM; Recombinant SENP8, Z-RLRGG-aminoluciferin luminescence, 60 min;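 active = mean inhibition across replicates above about 50%, limit read from the data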
SENP6 confirm: SENP6 protease inhibitors, confirmation, biochemical, luminescence, single concentration. shares compounds with SENP7 inh. recombinant SENP6, Z-RLRGG-aminoluciferin luminescence. inhibition, % at 12.5 µM. 6,200 tested, 58% active
SENP7 conf: SENP7 protease inhibitors, retest, confirmation, biochemical, luminescence, single concentration; shares compounds with SENP7 inh; recombinant SENP7, Z-RLRGG-aminoluciferin luminescence, 40 min; inhibition, % at 12.5 µM; 6,200 tested, 69% active
Casp3 SENP sel: caspase-3 protease inhibitors, confirmation, selectivity assay for SENP inhibitor project, biochemical, single concentration; shares compounds with SENP7 inh; purified caspase-3, Z-DEVD-aminoluciferin luminescence, 60 min; inhibition, % at 12.5 µM; 6,200 tested, 60% active; AID 488918, 2010;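 active = mean inhibition above about 50%, limit read from the data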;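 note: plate controls were enzyme with DMSO for no effect and wells without caspase-3 for full effect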
Target sequence (P42574 28-227 limits assumed): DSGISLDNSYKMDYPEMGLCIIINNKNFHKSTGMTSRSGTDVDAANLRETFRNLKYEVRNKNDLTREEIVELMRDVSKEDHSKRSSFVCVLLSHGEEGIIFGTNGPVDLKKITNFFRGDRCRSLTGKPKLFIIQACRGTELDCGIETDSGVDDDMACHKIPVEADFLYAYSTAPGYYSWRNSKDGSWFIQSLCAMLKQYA
Luc interf: counter-screen for SENP inhibitors: luminescence interference; shares compounds with SENP7 inh; Pre-incubated SENP8/Z-RLRGG-aminoluciferin, luciferase luminescence interference; inhibition, % at 12.5 µM; 6,200 tested, 39% active; AID 488919;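 active = mean inhibition above about 50% when retested at one dose, limit read from the data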;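 note: plate controls were DMSO wells with completed reaction for no effect and substrate without enzyme for full effect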
* = called active by the depositor; i = inactive; ? = inconclusive; nt = not tested or not shown.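 Rule for the calls, unless noted: active = mean inhibition above about 50% in the one-dose retest (limit read from the data); inactive = the rest.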

SMILES	SENP8 block-1	LGR2 inh	HSP90 refold inh	SENP6 inh	SENP7 inh	SENP8 block-2	SENP8 conf	SENP6 confirm	SENP7 conf	Casp3 SENP sel	Luc interf
CC(=O)Nc1ccc2nc(NC(=O)c3ccco3)sc2c1	-372.6	-21.4	3.2	68.3*	66.3*	33.6	57.2*	54.3*	85.9*	84.5*	21.8
CCOC(=O)N1CCN(C(=O)COc2ccc(S(=O)(=O)Nc3ccc(OCC)cc3)cc2)CC1	5.3	-11.2	-2.3	8.3	8.4	-4.6	nt	nt	nt	nt	nt
O=C(N/N=C/C(Cl)=C\c1ccccc1)c1cccs1	-19.0	-79.8	-2.8	62.7*	42.5	52.1*	9.4	58.7*	85.4*	31.2	8.8
CCc1ccc(N2C(=O)Cc3c2nc(N)c(C#N)c3N)cc1	-77.8	-26.6	8.6	-1.8	-4.0	0.6	nt	nt	nt	nt	nt
COc1cc2nc(Nc3ccc(C)c(C)c3)nc(N)c2cc1OC	-291.5	-11.8	-1.5	26.5	18.6	3.2	nt	nt	nt	nt	nt
COCC(=O)N1C[C@@H](C)[C@H](OC)CN(C)C(=O)c2ccc(NC(=O)NC(C)C)cc2OC[C@H]1C	nt	-7.5	nt	nt	nt	nt	nt	nt	nt	nt	nt
COC(=O)Nc1nnc(-c2ccc(OC)cc2)s1	-328.6	-61.0	1.1	67.9*	75.4*	48.6	50.3*	55.2*	84.9*	84.8*	51.7*
C/C(=N\NC(=O)c1cc([N+](=O)[O-])cc([N+](=O)[O-])c1)c1ccco1	19.8	-7.7	1.8	-1.6	-1.6	-1.1	nt	nt	nt	nt	nt
O=C(N/N=C/c1ccc(OCc2ccc(F)cc2)cc1)c1ccccc1	0.6	-47.6	-0.7	-31.7	-10.3	-8.1	nt	nt	nt	nt	nt
COc1ccccc1S(=O)(=O)N[C@H]1C=C[C@H](CC(=O)N2CCN(C)CC2)O[C@H]1CO	nt	3.2	nt	nt	nt	nt	nt	nt	nt	nt	nt
O=C1C(=O)c2ccccc2C(O)=C1CCCCl	20.7	nt	8.9	55.0*	8.3	26.3	52.9*	66.3*	13.3	8.0	1.1
CC(C)NC(=O)Nc1ccc2c(c1)C(=O)N([C@H](C)CO)C[C@@H](C)[C@@H](CN(C)C(=O)Nc1ccc(F)cc1)O2	nt	-5.1	nt	nt	nt	nt	nt	nt	nt	nt	nt
COc1ccc(NC(=O)Nc2ccc3c(c2)[C@@H]2C[C@H](CC(=O)NC4CCCC4)O[C@H](CO)[C@@H]2O3)cc1	nt	-4.2	nt	nt	nt	nt	nt	nt	nt	nt	nt
C/C(=N/NC(=O)Nc1ccccc1)c1ccc(C)cc1	25.3	-16.6	-4.7	-3.3	-9.0	-5.7	nt	nt	nt	nt	nt
Cc1ccc(-c2cc(C(F)(F)F)c(C#N)c(=O)[nH]2)cc1	-437.9	4.9	-2.4	76.0*	20.6	68.2*	64.6*	66.2*	57.2*	60.9*	48.9
O=C(Nc1ccc(Br)c(Cl)c1)c1ccco1	17.2	nt	-1.1	84.0*	70.3*	45.6	61.0*	58.2*	84.4*	40.9	68.7*
COc1ccc(-c2nnc(-c3ccccc3O)o2)cc1	-169.2	-11.6	2.6	80.5*	93.0*	83.6*	51.1*	41.7	66.8*	56.2*	6.5
COc1cccc2c1nc(C)c1cc(C)oc12	-12.9	-45.9	4.9	-19.1	-22.0	-10.7	nt	nt	nt	nt	nt
COc1cccc(C(=O)NCCCNC(=O)c2ccccn2)c1	4.5	6.2	3.1	8.7	-2.0	1.6	nt	nt	nt	nt	nt
O=C(O)/C=C/c1cccc(NC(=O)c2ccccc2)c1	19.0	4.9	5.5	72.3*	69.4*	47.7	69.1*	66.0*	89.9*	90.9*	70.6*
C[C@H]1CN([C@@H](C)CO)S(=O)(=O)c2ccc(C#CC3CC3)cc2O[C@H]1CN(C)C(=O)C1CCC1	nt	-3.4	nt	nt	nt	nt	nt	nt	nt	nt	nt
Cc1cc(C)nc(NC(=O)c2cc3ccccc3o2)n1	11.0	3.6	1.8	-3.7	1.9	-6.6	nt	nt	nt	nt	nt
Fc1cccc(/C=N/Nc2ccccn2)c1	7.8	-60.1	-3.9	42.8	74.0*	55.4*	51.1*	79.0*	95.3*	76.7*	35.2
Cc1ccc(-n2ncc3c(SCC(N)=O)ncnc32)cc1C	-115.8	-53.1	-1.1	44.4	29.2	57.0*	-26.2	-15.4	0.4	6.7	-5.5
Fc1cccc(Nc2ncnc3sccc23)c1	-9.3	-5.4	-0.7	-12.5	-6.7	-17.3	nt	nt	nt	nt	nt
SMILES	SENP8 block-1	LGR2 inh	HSP90 refold inh	SENP6 inh	SENP7 inh	SENP8 block-2	SENP8 conf	SENP6 confirm	SENP7 conf	Casp3 SENP sel	Luc interf
Cc1sc(NC(=O)c2ccco2)nc1-c1ccccc1	-380.6	nt	0.4	51.2*	6.7	26.4	46.7	44.4	72.3*	33.4	61.4*
O=C(O)c1cccc(NC(=O)c2cccc(S(=O)(=O)N3CCCCC3)c2)c1	9.3	nt	10.7	76.8*	78.3*	64.2*	79.0*	77.0*	93.6*	42.4	65.9*
NS(=O)(=O)c1ccc(-c2ccc(/C=N/Nc3ccc(C(=O)O)cc3)o2)cc1	-338.5	-14.7	9.6	-4.1	9.6	1.9	nt	nt	nt	nt	nt
CCCCc1ccc(NC(=O)Nc2cccnc2)cc1	12.3	-37.6	5.6	73.8*	57.6*	50.8*	63.1*	67.3*	84.5*	38.9	41.0
CC1=NN(c2nc3ccccc3[nH]2)C(=O)/C1=C/N(C)C	14.9	nt	7.7	88.2*	95.9*	92.3*	87.7*	84.1*	98.5*	96.8*	91.3*
N#C/C(=C\c1ccco1)c1nc2ccccc2s1	-4.7	-56.7	5.9	88.6*	87.7*	87.2*	88.0*	91.0*	96.7*	84.3*	30.2
O=C(Nc1cccnc1N1CCOCC1)c1cc2ccccc2oc1=O	18.5	nt	nt	-7.0	-0.8	-0.8	nt	nt	nt	nt	nt
O=C(Nc1ccccc1)O/N=C/c1ccccc1Cl	14.3	nt	5.6	39.2	55.8*	26.4	60.1*	52.9*	76.6*	35.2	53.2*
